# High-throughput results (PubChem)
# KB-3-1 tox – KB-3-1 parental cell cytotoxicity; KB-3-1 viability, CellTiter-Glo ATP luminescence, 72 h; Potency, µM (titrated, usually from 46.1 µM), hits mostly cytotoxic; 1.4% of 400,000 active; also: nearly all actives have a fitted effect of over 60% in size
#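 KB-3-1 cells, DMEM (no phenol red) + 10% FBS; compound by pin transfer, 72 h, 37 °C. Readout: CellTiter-Glo luminescence after 10 min. Data normalized, curve-fitted.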
# HT1080NT lethal – kills 2HG-producing HT-1080-NT fibrosarcoma cells; HT-1080-NT fibrosarcoma viability, CellTiter-Glo ATP luminescence, 48 h; Potency, µM (doses to about 46.1 µM), usual class: cytotoxic; 1.6% of 360,000 active;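 also: NT is the 2HG producing partner of a matched IDH1 knockdown line; nearly all actives have a fitted effect of over 55% in size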
#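 750 cells/well, RPMI + 5% FBS; 2 h settle, compound pin-transfer, 48 h at 37 degrees C. CellTiter-Glo 10 min RT, luminescence. Normalized to DMSO and media-only wells.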
# MCF10A rereplic – induces DNA re-replication in MCF 10a normal breast cells; MCF 10A DNA re-replication, Hoechst nuclear intensity, 48 h; Potency, µM (titrated, usually from 46.1 µM), hits mostly activators; 2.9% of 350,000 active; AID 624296; also: nearly all actives have a fitted effect of over 50% in size
# SW480 rerep – DNA re-replication induction in SW480 cells. 1.8% of 340,000 active. AID 624297. SW480 DNA re-replication, Hoechst DNA content imaging, 48 h. Potency, µM (highest dose often 46.1 µM), usual class: activators; also: nearly all actives have a fitted effect of over 55% in size
#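 SW480 cells exposed to compounds for 48 hr at 37 C, 5% CO2, then Hoechst-stained 40 min. Nuclear DNA content imaged by fluorescence scanning (405 nm excitation, 500-530 nm emission); re-replication scored as increased high-intensity nuclei.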
# KB-V1 cytotox – kills drug-selected multidrug resistant KB-V1 cells; KB-V1 MDR cells viability, CellTiter-Glo, 72 h; Potency, µM (titrated, usually from 46.1 µM), usual class: cytotoxic; 3.4% of 400,000 active; also: nearly all actives have a fitted effect of over 60% in size
#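 In this primary screen, KB-V1 cells overexpressing P-gp are incubated with library compounds (lowest to highest concentration) for 72 h at 37 degrees C before a luminescent ATP viability read.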
# HT1080 IDH1KD tx – HT-1080 IDH1 knockdown cell toxicity (counter line). HT-1080 IDH1 knockdown viability, ATP luminescence, 48 h. Potency, µM (top dose mostly 46.1 µM), hits mostly cytotoxic. 2% of 360,000 active. AID 686971
#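 In this qHTS, HT-1080 cells depleted of IDH1 are exposed for 48 h at 37 °C to compound titrations. Toxicity is scored from CellTiter-Glo luminescence, with DMSO as full viability and medium alone as none.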
# Numbers stand for hits; – = inactive; ? = inconclusive; · = no result given; [ ] = remark or other dose. Most compounds without a hit are left out; they make up all but 8% or so of the library. Calls follow the shape of the dose curve; as a rule, active = well fitted curve in the direction sought with a large enough effect; inconclusive = small, poorly fitted or top-dose-only effect, or another doubt; inactive = no such curve, though single readings can be large; an effect the other way counts as inactive or inconclusive.
SMILES,KB-3-1 tox,HT1080NT lethal,MCF10A rereplic,SW480 rerep,KB-V1 cytotox,HT1080 IDH1KD tx
COc1ccc(C(=O)Nc2ccccc2)cc1S(=O)(=O)Nc1cc(C)on1,–,–,–,–,–,–
CCn1c(Cc2ccc(OC)cc2)nnc1SCC(=O)Nc1cccc(C(=O)OC)c1,–,–,–,–,5.17µM,–
COc1ccc(P(=O)(COc2ccc([N+](=O)[O-])cc2)c2ccc(OC)cc2)cc1,–,–,–,–,4.11µM,–
O=C(CN1C(=O)CCn2nc(-c3ccccc3)cc21)NCc1ccc(Cl)cc1,–,·,·,·,–,·
N#C/C(=C/c1ccc(N2CCCCCC2)o1)c1cccc(F)c1,–,11µM,?,?,15µM,6.3µM
CCOC(=O)N1CCN(c2cc3[nH]c(=S)[nH]c3cc2F)CC1,–,–,–,–,–,–
COc1ccc(OC)c(C2C(C(=O)c3cc4ccccc4o3)=C(O)C(=O)N2c2cc(C)on2)c1 (configuration not stated),?,–,–,–,3.7µM,–
COc1ccccc1C(=O)NCC(c1cccs1)N1CCc2ccccc21 (configuration not stated),?,–,18.4µM,–,?,–
COc1ccc2sc(-c3ccc(S(C)(=O)=O)cc3)c(C#CCO)c2c1,–,?,?,–,?,–
O=[N+]([O-])c1ccc(N2CCN(Cc3ccccc3)CC2)s1,–,–,–,–,?,–
CSC1=NCCN1C(=O)c1c(-c2ccccc2Cl)noc1C,–,–,–,–,?,–
CCOc1ccc(-c2nc3n(c(=O)c2C#N)CCS3)cc1,–,–,–,–,–,–
CCC(CC)c1nnc(NC(=O)c2cc(C(=O)OC)cc([N+](=O)[O-])c2)s1,–,–,–,–,–,–
CCOC(=O)c1c(NC(=O)C(=O)N/N=C(\C)c2ccc(OC)cc2)sc2c1CCCCC2,–,–,–,–,3.26µM,–
CC1(C(=O)NCCc2ccccc2)Cc2c(-c3ccc4c(c3)OCO4)ccnc2O1 (configuration not stated),–,?,·,·,–,?
C[C@H]1CN([C@@H](C)CO)C(=O)Cc2cc(NC(=O)CCC(F)(F)F)ccc2O[C@H]1CN(C)S(=O)(=O)c1ccc(F)cc1,5.17µM,11.6µM,14.6µM,?,–,?
CCC(C(=O)OCC(=O)c1c(N)n(CC(C)C)c(=O)n(C)c1=O)c1ccccc1 (configuration not stated),?,–,–,–,?,–
Cc1ccc(NC(=O)c2cc(-c3cccs3)nc3ccccc23)nc1,?,?,–,–,?,21µM
COc1ccc(Nc2nc3ccccc3n3nnnc23)cc1,–,–,–,–,5.8µM,?
CC1COC(=C2C(=O)OCC2C)C1 (configuration not stated),–,–,·,·,–,–
Cc1ccc(-c2cc(C(=O)Nc3nccs3)c3ccccc3n2)o1,–,–,?,?,7.3µM,–
Cn1c(=O)c([N+](=O)[O-])c(-n2ccnc2)c2ccccc21,?,16.4µM,?,?,–,25.9µM
CCOC(=O)Nc1ccc2nc(N3CCCCCC3)sc2c1,–,?,15µM,10µM,?,8.2µM
O=C(NC(=S)Nc1ccc2oc(=O)ccc2c1)c1ccco1,–,–,–,–,–,–
COc1ccc(-c2nnc(SCC(=O)Nc3ccc(Cl)cc3)n2C)cc1,–,–,3.3µM,15µM,–,–
SMILES,KB-3-1 tox,HT1080NT lethal,MCF10A rereplic,SW480 rerep,KB-V1 cytotox,HT1080 IDH1KD tx
Cc1cccc(-n2cc(CN3CCN(c4ccccn4)CC3)c(-c3cccc(F)c3)n2)c1,?,–,–,–,–,–
Cn1nnnc1SCCNCc1cc(Cl)ccc1OCc1ccccc1,–,–,?,–,5.2µM,–
CN(C)/C=N/c1c(C#N)cnn1-c1ccccc1,–,–,?,–,–,–
CCOC(=O)c1sc2nc3c(SCC(=O)O)cc(C(=O)c4ccccc4O)cn3c(=O)c2c1C,–,–,–,–,–,–
CC1=Nc2ccccc2/C1=C\c1sc(Nc2ccc(C)cc2)nc1O,?,0.92µM,?,1.3µM,1.5µM,0.65µM
Cc1ccc(C)c(-c2nnc(NC(=O)c3ccc([N+](=O)[O-])o3)o2)c1,?,?,?,?,–,?
COCCn1c(=N)c(C(=O)NCC2CCCO2)cc2c(=O)n3ccccc3nc21 (configuration not stated),–,·,·,·,?,·
CC(C)(C)c1cc(Cl)ccc1OCCOCCN1CCCC1,–,15µM,–,–,–,18µM
Cc1cc(N2CCN(c3ccccc3Cl)CC2)n2cc(-c3ccccc3)nc2n1,?,–,?,–,16.4µM,?
